RPL19A TOR yeast: yeast TOR pathway RPL19A-GFP modulation; S. cerevisiae RPL19A-GFP strain, flow cytometry, 3 h; hits give low values; AID 2025; 0.3% of 330,000 active; percent response vs DMSO, % at 10 µM;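 active = percent response vs DMSO below 50%; inconclusive = fewer than 70 events counted for the yeast strain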;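 note: median channel GFP fluorescence of the barcoded RPL19A-GFP strain; lower means less RPL19A-GFP as with rapamycin TOR inhibition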
AGP1 TOR yeast: alters AGP1-GFP fluorescence in TOR pathway yeast screen; S. cerevisiae AGP1-GFP multiplex flow cytometry, 3 h; GFP as percent of DMSO wells; GFP response vs DMSO, % at 10 µM; 0.02% of 320,000 active; AID 2066;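 active = GFP response relative to DMSO above a set limit, near screen average plus 3 SD, cut at about 150% in these data; inconclusive = fewer than 70 cells counted for the yeast strain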;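 note: median GFP channel fluorescence of the gated AGP1 strain per well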
MEP2 TOR yeast: alters MEP2-GFP fluorescence in TOR pathway yeast screen; AID 2016; S. cerevisiae MEP2-GFP strain, flow cytometry GFP, 3 h; 100% = DMSO control level; 0.51% of 330,000 active; GFP response vs DMSO, % at 10 µM;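 active = GFP response versus DMSO above a set limit, roughly screen mean plus 3 SD, cut at about 180% in these data; inconclusive = fewer than 70 cells counted for a yeast strain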;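 note: median GFP fluorescence of the barcode-gated MEP2-GFP cells per well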
LAP4 TOR yeast: alters LAP4-GFP fluorescence in TOR pathway yeast screen; S. cerevisiae LAP4-GFP multiplex, flow cytometry GFP, 3 h; median GFP as percent of DMSO wells; GFP response vs DMSO, % at 10 µM; 0.34% of 320,000 active; AID 2023;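 active = GFP response vs DMSO above a set limit, about the screen mean plus 3 SD, cut at about 150% in these data; inconclusive = under 70 cell events counted for the yeast strain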
Myeloid diff 2: promotes myeloid progenitor differentiation | calls only at 10 µM | AID 624256 | ER-HoxA9 myeloid progenitors, lysozyme-GFP differentiation, flow cytometry | 1% of 360,000 active;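 active = normalized GFP-positive differentiation at or above the plate's own cutoff, the solvent-only control mean plus 3 SD; inconclusive = no clear call, values can overlap the other calls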;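 note: cells exposed to compound for four days before flow analysis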
CIT2 TOR yeast: modulators of TOR pathway CIT2-GFP in S. cerevisiae; GFP response vs DMSO, % at 10 µM; S. cerevisiae CIT2-GFP strain, flow cytometry, 3 h; 100 means same as DMSO wells; AID 2029; 0.065% of 320,000 active;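 active = GFP response relative to DMSO above a set limit, near the screen mean plus 3 SD, cut at about 150% in these data; inconclusive = Fewer than 70 cells measured for a yeast strain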;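 note: ratio of well median GFP fluorescence to mean of DMSO wells on the plate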
Of the large screens only hits and unclear results are named; the others gave an inactive call; ! = not confirmed by another sample; [ ] = another dose, or the depositor's remark. Compounds with a hit are over-represented: about 1.8% of the library has one in this group of screens.

COc1ccc(N/N=C/c2c(O)n(-c3cccc(C)c3)c(=O)[nH]c2=O)cc1	none
CC(C)(OOC1(c2ccccc2)NC(=O)c2ccccc21)c1ccccc1 (stereo unspecified)	none (no result: RPL19A TOR yeast, AGP1 TOR yeast, MEP2 TOR yeast, LAP4 TOR yeast, CIT2 TOR yeast)
O=C1CC[C@@]2(O)[C@H]3Cc4ccc(O)c5c4[C@@]2(CCN3CC2CC2)[C@H]1O5	LAP4 TOR yeast 155
CNCCc1c(C)n[nH]c1C	none
CC1CCC2C(C)C(=O)OC3OC4(C)CCC1C32OO4 (stereo unspecified)	Myeloid diff 2 active
CCC(C)N1C(=O)/C(=C\c2cnc(N(C)C)nc2)C(=O)NC1=S (stereo unspecified)	LAP4 TOR yeast 162
C[C@]12CCC(=O)C(O)=C1CC[C@@H]1[C@@H]2CC[C@]2(C)C(=O)CC[C@@H]12	RPL19A TOR yeast inconclusive, LAP4 TOR yeast 454[may fluoresce red]
C[C@]12C=CC(=O)C=C1CC[C@@H]1[C@@H]2CC[C@]2(C)C(=O)CC[C@@H]12	none (no result: RPL19A TOR yeast, AGP1 TOR yeast, MEP2 TOR yeast, LAP4 TOR yeast, CIT2 TOR yeast)
COc1ccc(CCNCc2ccccc2)cc1	AGP1 TOR yeast inconclusive, MEP2 TOR yeast 230[may fluoresce violet], CIT2 TOR yeast inconclusive
COCCCNC(=O)c1c(NC(=O)c2ccco2)n(Cc2ccccc2)c2nc3ccccc3nc12	none
Cc1ccc(N2C(=O)/C(=C/c3ccc(CN(CCC#N)S(C)(=O)=O)o3)C(=O)NC2=S)cc1C	MEP2 TOR yeast 198[may fluoresce violet], CIT2 TOR yeast inconclusive (no result: Myeloid diff 2)
CC1CCN(C(=O)CCl)CC1	none
Cc1cc(N(CCCl)CCCl)ccc1/C=N/NC(=O)c1ccco1	Myeloid diff 2 inconclusive
COCCNC(=O)CN1C(=O)C(C)N=C(c2ccccc2)c2cc(Cl)ccc21 (stereo unspecified)	MEP2 TOR yeast 196[may fluoresce violet], CIT2 TOR yeast inconclusive
CN1C(=O)NC(=O)/C(=C\C=C\c2ccccc2[N+](=O)[O-])C1=O	LAP4 TOR yeast 193 (no result: Myeloid diff 2)
C=CCN1C(=O)NC(=O)/C(=C/c2ccc(OC)c(CSc3ccccn3)c2)C1=O	none
Cc1ccc(OCC(=O)N2CCN(Cc3cccnc3)CC2)cc1	none
Cc1n[nH]c(C)c1CCN	AGP1 TOR yeast inconclusive, MEP2 TOR yeast 235[may fluoresce violet], CIT2 TOR yeast inconclusive
CCC(C)N1C(=O)/C(=C\c2ccc(N3CCCCCC3)cc2)C(=O)NC1=S (stereo unspecified)	none
Cc1nn(Cc2ccccc2)c(C)c1C(=O)OCC(=O)Nc1ccccc1SCC#N	Myeloid diff 2 active
C=CCn1cc(C=C2C(=O)NC(=O)NC2=O)c2ccccc21	Myeloid diff 2 active
Cc1cccc(N2C(=O)/C(=C/c3ccc(CN(CCC#N)S(C)(=O)=O)o3)C(=O)NC2=S)c1	none
CC1CCC2[C@@H](C)C(=O)OC3O[C@]4(C)CCC1C32OO4 (stereo partly specified)	Myeloid diff 2 active
N=Cc1c(O)n(-c2ccccc2)c(=O)n(-c2ccccc2)c1=O	MEP2 TOR yeast 216[may fluoresce violet], CIT2 TOR yeast inconclusive
Cc1c(C=C2C(=O)N(C)C(=S)N(C)C2=O)c2ccccc2n1CC(=O)NCC1CCCO1 (stereo unspecified)	none
O=C1CCC2(O)C3Cc4ccc(O)c5c4C2(CCN3Cc2ccoc2)C1O5 (stereo unspecified)	none (no result: RPL19A TOR yeast, AGP1 TOR yeast, MEP2 TOR yeast, LAP4 TOR yeast, CIT2 TOR yeast)
Cc1ccc(-n2c(O)c(C=N)c(=O)n(-c3ccc(C)cc3)c2=O)cc1	none
Cc1ccc(-n2c(C)cc(/C=C3/C(=O)NC(=O)N(C)C3=O)c2C)cc1	RPL19A TOR yeast 29[may fluoresce violet], MEP2 TOR yeast 281[may fluoresce violet], CIT2 TOR yeast inconclusive
Cc1[nH]c2ccccc2c1C(=O)CN1CC=C(c2ccccc2)CC1	none
FC(F)(F)c1ccccc1NC1=NCCCS1	RPL19A TOR yeast 33[may fluoresce violet], AGP1 TOR yeast inconclusive, MEP2 TOR yeast 255[may fluoresce violet], CIT2 TOR yeast inconclusive
Cc1cc(NC(=O)COC(=O)c2c(C)nn(Cc3ccccc3)c2C)no1	none (no result: AGP1 TOR yeast)
CC(C)(C)c1ccc(O)c(N=Cc2c(O)ccc3ccccc23)c1	Myeloid diff 2 active
CCCCCCC(C)(C)c1ccc([C@@H]2C[C@H](O)CC[C@H]2CCCO)c(O)c1	none
CC1([N+](=O)[O-])COP(=O)(Nc2cccc(Br)c2)OC1 (stereo unspecified)	Myeloid diff 2 active (no result: RPL19A TOR yeast, AGP1 TOR yeast, MEP2 TOR yeast, LAP4 TOR yeast, CIT2 TOR yeast)
CC(C)OP(=O)(Oc1ccc(C(O)C(Cl)(Cl)Cl)cc1)OC(C)C (stereo unspecified)	none (no result: AGP1 TOR yeast, LAP4 TOR yeast, CIT2 TOR yeast)
CN1C(=O)/C(=C/c2ccc(Cl)s2)C(=O)NC1=S	Myeloid diff 2 active
C=CCn1c(O)c(C(CC)=Nc2cccc(C(F)(F)F)c2)c(=O)[nH]c1=O	none
C#C[C@]1(O)CC[C@H]2[C@@H]3CCC4=Cc5nc6nc7ccccc7n6cc5C[C@]4(C)[C@H]3CC[C@@]21C	Myeloid diff 2 active
CC(C)CCNC(=O)CN1C(=O)CN=C(c2ccccc2)c2ccccc21	none
CC1(C(=O)O)CC12c1ccccc1-c1ccccc12 (stereo unspecified)	none (no result: RPL19A TOR yeast, AGP1 TOR yeast, MEP2 TOR yeast, LAP4 TOR yeast, CIT2 TOR yeast)
COCCNC(=O)c1c(NC(=O)c2ccc(Br)o2)n(Cc2ccccc2)c2nc3ccccc3nc12	Myeloid diff 2 active
CCN(CC)c1ccc(C=C2C(=O)NC(=S)NC2=O)cc1	LAP4 TOR yeast 212
CN1C(=O)/C(=C/C=C/c2ccco2)C(=O)NC1=S	none
CCCCCn1c(=O)c(C(=O)Nc2cnccn2)c(O)c2ccccc21	none (no result: Myeloid diff 2)
COc1ccc(C(=O)C2CCCN(CCc3ccccc3)C2)cc1OC (stereo unspecified)	none (no result: RPL19A TOR yeast, AGP1 TOR yeast, MEP2 TOR yeast, LAP4 TOR yeast, CIT2 TOR yeast)
CCCCc1ccc(C(=O)O)nc1	Myeloid diff 2 active
CCN1CC=C(c2c[nH]c3ccccc23)CC1	Myeloid diff 2 active
Cc1ccc(OCC(=O)NCCN2CCN(C(=O)COc3ccc(C)cc3)CC2)cc1	AGP1 TOR yeast inconclusive, MEP2 TOR yeast 251[may fluoresce violet], CIT2 TOR yeast inconclusive
CC(=O)c1ccc(OCC(=O)N2CCCC(N3CCN(c4ccccc4C)CC3)C2)cc1 (stereo unspecified)	none
CC(C)(C)C(=O)N1Cc2cc(-c3ccccc3)ccc2-n2nncc2C1	none (no result: RPL19A TOR yeast, AGP1 TOR yeast, MEP2 TOR yeast, LAP4 TOR yeast, CIT2 TOR yeast)
COC(=O)C1=C(c2cccc(C#N)c2)C[C@@H]2CC[C@H]1N2C(=O)N1CCC(C)CC1	none
Cc1cc(N(CCCl)CCCl)ccc1C=NNC(=O)Cc1cc(=O)oc2cc(O)ccc12	Myeloid diff 2 active (no result: RPL19A TOR yeast, AGP1 TOR yeast, MEP2 TOR yeast, LAP4 TOR yeast, CIT2 TOR yeast)
Cc1c(CC(=O)N2C[C@H]3C[C@@H](C2)c2cccc(=O)n2C3)c(=O)oc2cc(O)c(Cl)cc12	RPL19A TOR yeast 16[may fluoresce violet], MEP2 TOR yeast 185[may fluoresce violet], CIT2 TOR yeast inconclusive
COc1ccc(OC(=O)N(C)C[C@@H]2OCc3cnnn3CCCC(=O)N([C@H](C)CO)C[C@@H]2C)cc1	none (no result: RPL19A TOR yeast, AGP1 TOR yeast, MEP2 TOR yeast, LAP4 TOR yeast, CIT2 TOR yeast)
CCCCCn1c(=O)c(C(=O)Nc2cc(C)ccn2)c(O)c2ccccc21	Myeloid diff 2 active
CC[C@@H]1C(=O)OC[C@@H]1Cc1cncn1C	RPL19A TOR yeast 43![may fluoresce violet], AGP1 TOR yeast inconclusive, MEP2 TOR yeast 404![may fluoresce violet], CIT2 TOR yeast inconclusive

High-throughput results: PubChem, NMMLSC
